Among the data in PubChem BioAssay (NCI) are growth values, retold here.

SMILES strings stand for the structures. The panel holds about 83,000 compounds, 20% with a hit somewhere; the sample as a whole holds those more often.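 Results are percent growth after 48 hours of single-concentration exposure. 100 means growth as in untreated cells, lower positive values show inhibition; negative values down to -100 show cell death.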 Unmarked numbers belong to inactive results. The source made the active and inactive calls. Rule for the calls: active = growth percent below 10; inactive = the rest.

Some test systems named below: NCI-H23 lung; NCI-H226 lung; NCI-H322M lung; HOP-62 NSCLC; NCI-H460 lung; HOP-92 NSCLC; NCI-H522 lung; A549/ATCC NSCLC; 786-0 renal; COLO 205 colon.
What all share (test): NCI-60 one-dose screen, 48 h (100 = growth as untreated, 0 = no growth, -100 = all killed)
Holding throughout (settings): 10 µM unless noted

As for `Oc1ccc(OCCOc2ccc(O)cc2)cc1`, the growth was 57.2% with NCI-H23 lung; 92% in the test with NCI-H226 lung; 82.1% in the test on NCI-H322M lung; 87.6% in the test with HOP-62 NSCLC; 48.5% in the test with NCI-H460 lung; 94.2% in the test on HOP-92 NSCLC. Besides, the growth was 30.9% in the test on NCI-H522 lung, 35% with A549/ATCC NSCLC, 28.3% in the test on 786-0 renal and 108% in the test with COLO 205 colon.
For `c1ccc2c(-c3nccs3)c[nH]c2c1`, the growth in the test on NCI-H23 lung was 96.2%; with NCI-H226 lung it was 97%; in the test on NCI-H322M lung it was 98%; in the test with HOP-62 NSCLC, 99.2%; in the test on NCI-H460 lung, 105%; with HOP-92 NSCLC, 89.7%. Moreover, the growth was 92.2% with NCI-H522 lung, 100% in the test with A549/ATCC NSCLC, 88.8% in the test on 786-0 renal and 119% in the test with COLO 205 colon.
In the case of `O=C(C1CCC1)N1N=C(c2ccc(-n3ccc(C(F)(F)F)n3)cc2)CC1c1ccc[nH]1` (stereo not given), the growth is 101% in the test on NCI-H23 lung; 107% with NCI-H226 lung; 90.1% with NCI-H322M lung; 108% in the test on HOP-62 NSCLC; 101% in the test with NCI-H460 lung; 130% in the test with HOP-92 NSCLC. The growth with NCI-H522 lung was 84.7%; in the test with A549/ATCC NSCLC, 89.3%; with 786-0 renal, 95.8%; in the test on COLO 205 colon, 113%.
On to `COc1cc(C2C3=C(COC3=O)N(CCO)c3cc4c(cc32)CCC4)cc(OC)c1OC` (stereo not given), for which the growth in the test with NCI-H23 lung is -26.2% (active); in the test on NCI-H226 lung, 2.98% (active); with NCI-H322M lung, 39.8%; in the test on HOP-62 NSCLC, 7.11% (active); in the test with NCI-H460 lung, -44.8% (active); in the test on HOP-92 NSCLC it was 78.2%. Besides, the growth was -26.7% (active) in the test on NCI-H522 lung, 28.9% in the test on A549/ATCC NSCLC, -4.65% (active) in the test with 786-0 renal and -98.8% (active) in the test on COLO 205 colon.
With `COc1ccccc1NS(=O)(=O)c1cccc(C(=O)Nc2ccc(Br)cc2)c1`, the growth in the test with NCI-H23 lung is 35.9%; in the test with NCI-H226 lung, 44.2%; in the test with NCI-H322M lung, 53.1%; in the test on HOP-62 NSCLC it was 62.9%; in the test with NCI-H460 lung, 47%; in the test with HOP-92 NSCLC it was 38.9%. The growth is 46.7% with NCI-H522 lung, 46% with A549/ATCC NSCLC, 59.5% with 786-0 renal and 57.9% with COLO 205 colon.
Regarding `O=C1c2ccc3c4c(ccc(c24)C(=O)N1CCCNCc1ccccc1Cl)C(=O)N(CCCNCc1ccccc1Cl)C3=O`, the growth in the test on NCI-H23 lung is -51.9% (active); in the test on NCI-H226 lung, -57.1% (active); in the test on NCI-H322M lung, -66.2% (active); in the test with HOP-62 NSCLC, -19.8% (active); with NCI-H460 lung, -52.1% (active); with HOP-92 NSCLC it was -7.21% (active). For the same molecule, the growth in the test with NCI-H522 lung is -83.1% (active); in the test with A549/ATCC NSCLC, -84.1% (active); in the test on 786-0 renal, -32.8% (active); in the test with COLO 205 colon, -15.9% (active).
Take `O=C1c2cccc3c(-c4ccc5c(c4)ncn5C4CCCCC4)ccc(c23)C(=O)N1CCO`: the growth with NCI-H23 lung was 78.6%; in the test on NCI-H226 lung, 77%; in the test with NCI-H322M lung it was 91.8%; with HOP-62 NSCLC, 81.9%; with NCI-H460 lung, 94.1%; in the test with HOP-92 NSCLC it was 51.1%. The growth in the test on NCI-H522 lung is 73.7%; in the test on A549/ATCC NSCLC it was 95.6%; in the test with 786-0 renal, 95.4%; in the test on COLO 205 colon, 108%.
In the case of `CCN1C(=O)N(CC)C2Nn3c(s/c(=C\c4ccc(OC)cc4)c3=O)=NC21` (stereo not given), the growth in the test with NCI-H23 lung was 76.3%; in the test with NCI-H226 lung, 85.1%; in the test with NCI-H322M lung it was 82.6%; in the test on HOP-62 NSCLC it was 55.8%; in the test on NCI-H460 lung, 32.2%; with HOP-92 NSCLC, 75.4%. In addition, the growth is 12.2% in the test with NCI-H522 lung, 50.7% in the test with A549/ATCC NSCLC, 34.6% in the test with 786-0 renal and 31.7% with COLO 205 colon.
Turning to `CCOc1ccc(/C=N/Nc2cc(C)nc3ccc(Br)cc23)cc1`, the growth is 82.2% in the test on NCI-H23 lung; 92.7% in the test with NCI-H226 lung; 93.5% in the test with NCI-H322M lung; 96.5% with HOP-62 NSCLC; 87.2% in the test with NCI-H460 lung; 57.5% with HOP-92 NSCLC. For the same molecule, the growth was 97.7% in the test with NCI-H522 lung, 82% with A549/ATCC NSCLC, 96.1% in the test on 786-0 renal and 96.2% with COLO 205 colon.
Take `CCCCOc1ccc(/C(C)=N/Nc2cc(C)nc3ccc(Br)cc23)cc1`: the growth in the test on NCI-H23 lung is 90.7%; in the test with NCI-H226 lung, 89.6%; in the test on NCI-H322M lung, 103%; with HOP-62 NSCLC it was 88.7%; with NCI-H460 lung, 14.2%; with HOP-92 NSCLC it was 78.4%. Moreover, the growth with NCI-H522 lung was 96.9%; with A549/ATCC NSCLC, 92.5%; in the test with 786-0 renal it was 95.1%; in the test on COLO 205 colon, 26.5%.
For the molecule `CCNC(=O)Oc1ccc(/C(=C(\C)c2ccccc2)c2ccc(OCCCN(C)C)cc2)cc1`, the growth in the test with NCI-H23 lung is 75.8%; in the test on NCI-H226 lung, 99.2%; with NCI-H322M lung, 80.7%; with HOP-62 NSCLC, 87.4%; in the test on NCI-H460 lung it was 87.1%; with HOP-92 NSCLC it was 69.4%. Besides, the growth with NCI-H522 lung is 86.4%; in the test with A549/ATCC NSCLC it was 78.9%; with 786-0 renal, 64.2%; with COLO 205 colon, 54.5%.
Turning to `CCCC/C=N/NC(=S)NCc1ccccc1`, the growth is 103% in the test on NCI-H23 lung; 98.6% with NCI-H226 lung; 105% in the test on NCI-H322M lung; 82.1% in the test on HOP-62 NSCLC; 101% in the test on NCI-H460 lung; 93.6% in the test with HOP-92 NSCLC. Besides, the growth is 94.6% with NCI-H522 lung, 97.9% with A549/ATCC NSCLC, 102% with 786-0 renal and 100% with COLO 205 colon.
Consider `CC(=O)[C@H]1CCC/C=C/[C@@H]2C[C@H](O)C[C@H]2[C@H](O)/C=C/C(=O)O1`, for which the growth in the test on NCI-H23 lung was -5.21% (active); in the test on NCI-H226 lung, -57.6% (active); in the test on NCI-H322M lung, 29%; with HOP-62 NSCLC, 25.4%; in the test on NCI-H460 lung it was 6.67% (active); with HOP-92 NSCLC, 22.9%. The growth in the test with NCI-H522 lung is -41.2% (active); with A549/ATCC NSCLC it was 20.5%; with 786-0 renal, -48.3% (active); in the test with COLO 205 colon, -94.8% (active).
